This note sets out measurements from PubChem BioAssay AID1159580 (chemical genetic matrix, 2015).

This test in a line: chemical genetic growth profiling, strain panel (AID 1159580).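 Further: tested at 20 µM; growth read once vehicle control cultures reached saturation at 30 °C; 1 = growth at the plate median or of vehicle wells; lower values mean less growth of the strain.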 The note with it: S. cerevisiae deletion strains, growth OD.

About 2,000 (36%) of roughly 5,500 compounds were called active. Not shown: some 18% with an inconclusive outcome. The list shows a part of the results. Unmarked numbers belong to inactive results. No stated cut-off is given here; in the data, active means normalized growth mostly below about 0.91 (no sharp cut-off); inconclusive means no clear call, values can overlap the other calls; inactive means mostly above about 0.92.

For the compound `CC(=O)[C@@]12O[C@](C)(c3ccccc3)O[C@@H]1CC1C3CCC4=CC(=O)CC[C@]4(C)C3CC[C@@]12C` (some centres undefined), the normalized growth (locus YHR030C, strain SLT2, active compounds read low) is 1.06; the normalized growth (locus YHR079C, strain IRE1, active compounds read low) is 1.03; the normalized growth (locus YJL095W, strain BCK1, active compounds read low) is 0.901; the normalized growth (locus YJR066W, strain TOR1, active compounds read low) is 1.01; the normalized growth (locus YLR113W, strain HOG1, active compounds read low) is 0.897; the normalized growth (locus YNL183C, strain NPR1, active compounds read low) was 0.987. Further, the normalized growth runs as follows: (locus YOR231W, strain MKK1, active compounds read low) 1; (locus YPL256C, strain CLN2, active compounds read low) 1.02.

Regarding `C[C@]12CCC(=O)C=C1CC[C@@H]1[C@@H]2[C@@H](O)C[C@@]2(C)[C@H]1CC[C@]2(O)C(=O)COC(=O)CCC(=O)O`, the normalized growth (locus YAL040C, strain CLN3, active compounds read low) was 1.11 [resistant] (active); the normalized growth (locus YCL061C, strain MRC1 (second series), active compounds read low) was 1; the normalized growth (locus YDR363W, strain ESC2, active compounds read low) was 1; the normalized growth (locus YER002W, strain NOP16, active compounds read low) was 0.982; the normalized growth (locus YGR078C, strain PAC10, active compounds read low) is 1.01; the normalized growth (locus YNL175C, strain NOP13, active compounds read low) was 1.01. In addition, the normalized growth by setting is: (locus YNL197C, strain WHI3, active compounds read low) 1.01; (locus YNL224C, strain SQS1, active compounds read low) 0.994; (locus YNL322C, strain KRE1, active compounds read low) 0.996; (locus YOR083W, strain WHI5 (second series), active compounds read low) 0.972; (locus YPL241C, strain CIN2, active compounds read low) 0.999.
